# Bioassay records deposited in PubChem by National Center for Advancing Translational Sciences (NCATS).
# PNC assembly inh – inhibitors of perinucleolar compartment assembly | PC3M PTB-GFP, PNC prevalence imaging, 16 h; hits give low values | activity change (PNC), negative = inhibition, % at 10 µM | 140,000 compounds, 3.1% hits;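 active means readout at or below -70, meaning at least 70% loss of cells showing the perinucleolar compartment, a nuclear body marking cancer cells; inconclusive means readout between -30 and a set limit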;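 further: plate controls were DMSO wells for no effect and camptothecin positive control wells for full effect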
#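 Read-out is percentage of cells bearing a perinucleolar compartment, from automated 20x imaging of fixed, Hoechst-stained PC3M PTB-GFP cells. Cells were seeded 4 h, then exposed 16 h to compound (23 nl of library stock) in duplicate plates.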
# HPGD inh – HPGD (human) dehydrogenase inhibition; purified HPGD, NADH fluorescence kinetic, PGE2 substrate; Potency, µM, without a hit: at the top dose activity change, negative = inhibition, actives largely listed as inhibitors; 150,000 compounds, 4.3% hits; active means well fitted inhibition curve with a large enough effect, not every such curve was filed as active; inconclusive means small, poorly fitted or top-dose-only effect, or another doubt; inactive means no such curve, though single readings can be large or run the other way; further: potency means the concentration at half of the fitted maximal effect
# Target sequence (P15428 whole entry, looked up): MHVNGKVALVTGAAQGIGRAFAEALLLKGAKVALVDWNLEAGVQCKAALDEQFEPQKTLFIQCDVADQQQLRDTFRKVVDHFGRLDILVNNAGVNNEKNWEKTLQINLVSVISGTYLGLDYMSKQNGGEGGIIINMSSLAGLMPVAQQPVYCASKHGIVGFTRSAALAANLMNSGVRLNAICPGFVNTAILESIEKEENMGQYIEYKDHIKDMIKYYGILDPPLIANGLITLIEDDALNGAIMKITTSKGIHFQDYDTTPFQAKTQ
#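 20 nM HPGD preincubated 15 min at room temperature with compound in 50 mM Tris-HCl pH 8, 0.01% Tween 20. Started with 1 mM NAD+ and 30 uM prostaglandin E2; NADH fluorescence (360/450 nm) read 5 times over 30-s intervals, last minus first.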
# GLA spleen mod – alpha-galactosidase A (human) modulation; human spleen homogenate, 4MU-alpha-Gal fluorescence, 40 min; Potency, µM (titrated, usually from 80 µM), inactives show at the top dose activity change, negative = inhibition, most hits filed as inhibitors; 240,000 compounds, 0.008% hits; AID 2107;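 further: potency means the concentration at half of the fitted maximal effect; 0% = enzyme with vehicle and -100% = no enzyme basal signal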
#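 Human spleen homogenate (1 ug) as enzyme source, 4-methylumbelliferyl-alpha-D-galactopyranoside 1 mM final, citrate/phosphate pH 5.0 with 0.01% Tween-20. Compounds 40 min at 37C, NaOH/glycine stop; fluorescence Ex 365/Em 440, Hill-fit AC50.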
# GLA inh pH 4.5 – blocks human alpha-galactosidase A at pH 4.5. 230,000 tested, under 10 active. activity change, negative = inhibition, % at 105 µM. P06280. purified enzyme, 4-MU-alpha-Gal fluorescence, pH 4.5;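 further: 0% = full activity with enzyme and -100% = basal without enzyme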
# Target sequence (P06280 whole entry, looked up): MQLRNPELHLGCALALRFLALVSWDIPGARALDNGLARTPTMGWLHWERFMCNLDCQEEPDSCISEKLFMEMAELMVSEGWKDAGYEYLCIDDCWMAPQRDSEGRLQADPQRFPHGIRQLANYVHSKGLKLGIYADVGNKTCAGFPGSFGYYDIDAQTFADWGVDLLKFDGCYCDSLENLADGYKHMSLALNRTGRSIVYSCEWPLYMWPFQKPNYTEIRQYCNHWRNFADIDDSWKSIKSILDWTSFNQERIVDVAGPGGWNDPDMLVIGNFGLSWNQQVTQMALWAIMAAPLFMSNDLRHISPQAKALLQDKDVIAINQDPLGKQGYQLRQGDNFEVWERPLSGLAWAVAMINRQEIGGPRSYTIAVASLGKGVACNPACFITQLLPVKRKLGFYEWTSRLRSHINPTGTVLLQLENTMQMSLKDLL
# ALDH1A1 inh – blocks purified human ALDH1A1 activity | P00352 | Purified ALDH1A1, NADH fluorescence, propionaldehyde substrate | Potency, µM (doses to about 75.3 µM), for the others: top-dose activity, negative = inhibition, hits mostly inhibitors | 220,000 compounds, 7.3% hits | AID 1030; active means well fitted inhibition curve with a large enough effect, not every such curve was filed as active; inconclusive means small, poorly fitted or top-dose-only effect, or another doubt; inactive means no such curve, though single readings can be large or run the other way;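 further: potency means the concentration at half of the fitted maximal effect; plate controls were no enzyme wells and a reference inhibitor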
# 12-hLO inh – blocks human 12-lipoxygenase activity. purified 12-hLO, xylenol orange hydroperoxide absorbance. Potency, µM (series often up to 57.1 µM), for the others: at the top dose activity change, negative = inhibition, most hits filed as inhibitors. 150,000 compounds, 0.12% hits; further: potency means the concentration at half of the fitted maximal effect; nearly all actives have a fitted effect of over 55% in size
#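 Purified human 12hLO (150 nM), preincubated 15 min with compound, then 40 uM arachidonic acid for 30 min, room temperature, Hepes pH 7.0 with 0.01% Triton X-100. Hydroperoxide detected by ferrous iron/xylenol orange; 573/405 nm absorbance ratio gives reaction progress.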
# The depositor's hits bear a star; u = inconclusive; x = no result given; [ ] = remark or other dose. The list is not random: actives were taken first. Their share in the collection is about 10%. Unless noted, the call rests on the fitted dose curve; in most records, active means well fitted curve in the direction sought with a large enough effect; inconclusive means small, poorly fitted or top-dose-only effect, or another doubt; inactive means no such curve, though single readings can be large; an effect the other way counts as inactive or inconclusive. Unless noted, on the % scale 0 is the no-effect control and ±100 the full control effect.
SMILES,PNC assembly inh,HPGD inh,GLA spleen mod,GLA inh pH 4.5,ALDH1A1 inh,12-hLO inh
CSCCC(NC(=O)C12CC3CC(CC(C3)C1)C2)C(=O)OCC(=O)c1ccc(C)cc1 (centres undefined),26,-6%,-3%,0,8%,3%
COc1ccc(Cl)cc1-c1ccc(C(=O)O)s1,x,u,8%[119 µM],-16,u,-4%[0.00818 µM]
CCc1ccc(OCCCC(=O)Nc2ccc(S(N)(=O)=O)cc2)cc1,x,x,-2%,2,-14%,x
Cc1cc2cc(CNC(=O)c3cc4ccccc4o3)ccc2n1C,-9,7.1µM*,-7%,-3,u,0%
CC(C(=O)NC1CCCc2ccccc21)N1CCN(Cc2ccc3c(c2)OCO3)CC1 (centres undefined),25,-20%,-1%,3,6.3µM*,-7%
COC(=O)[C@@]1(Cc2ccccc2)[C@H]2c3cc(C(=O)N4CCCC4)n(Cc4ccc(O)c(OC)c4)c3C[C@H]2CN1C(=O)c1ccccc1,x,-14%,-5%,-10,u,-5%
Cc1cc(C)n(-c2nc(N(c3ccccc3)c3ccccc3)nc(-n3nc(C)cc3C)n2)n1,-100*,-30%,8%,2,7%,14%
CCOC(=O)CNC(=O)c1cc(-c2ccc3c(c2)OCCO3)oc1C,u,-24%,-2%,-5,u,-5%
CCn1c(N)c(C(N)=O)sc1=S,-6,u,1%,-4,8.9µM*,-3%
CC(=O)Nc1ccc(S(=O)(=O)Oc2ccc(C(=S)N3CCCCC3)cc2)cc1,u,16µM*,-4%,-4,14µM*,3%
C/C(=N\Nc1ccccc1)c1c(O)cc(C)oc1=O,x,x,-2%,9,14µM*,x
CC(=C1C(=O)c2ccccc2C1=O)N1CCN(CCN=CC2=C(O)CC(C)(C)CC2=O)CC1,31,-4%,-4%,2,14µM*,3%
Cc1ccc(C(=O)OCCc2c(C)[nH]n(-c3ccccc3)c2=O)cc1,8,-11%,0%,-25,6%,-9%
O=C(N/N=C/c1ccc(OCC(=O)N2CCCCC2)cc1)c1ccccc1,-4,14µM*,-10%,1,18µM*,0%
COc1ccccc1CC(=N)N1C[C@@H]2C(=O)CCC(c3ccccc3)(c3ccccc3)[C@@H]2C1,x,2%,6%,-5,-15%,-1%
Oc1ccc(Cl)cc1-c1cc(-c2ccco2)[nH]n1,71,25µM*,1%,5,u,u
COc1ccccc1CNc1ccnc(-c2cccc(NS(C)(=O)=O)c2)n1,x,x,2%,x,1%,x
CC(/C=N/n1c(-c2ccccc2)n[nH]c1=S)=C\c1ccco1,40,u,2%,-26,u,-15%
CCOC(=O)C(NC(C)=O)(Nc1ccc(S(=O)(=O)Nc2cc(C)nc(C)n2)cc1)C(F)(F)F (centres undefined),u,4%,9%,-4,14µM*,-4%
O=C(Nc1ccc(O)c(C(=O)O)c1)c1ccc2c(c1)C(=O)N(CC1CCCO1)C2=O (centres undefined),-1,-27%,-10%,1,10µM*,-3%
Cc1cccc(NC(=O)c2nc(-c3ccccc3)n(-c3ccccc3)n2)c1C,16,-29%,3%,2,32µM*,0%
COc1ccc(C2=Nn3c(nnc3-c3ccccc3O)SC2)cc1OC,x,x,5%,x,x,x
CSC1=NC(C)(C)C=C(/C=C/c2ccc(Cl)cc2)N1,x,x,5%,6,20µM*,x
O=C(Nc1ccc(Cl)cn1)c1cc(S(=O)(=O)N2CCCCC2)ccc1Cl,-16,-13%,17%,4,28µM*,0%
COc1ccc(-c2nnc(OCc3ccccc3)c3ccccc23)cc1,-88*,-21%,6%,11,u,-1%
SMILES,PNC assembly inh,HPGD inh,GLA spleen mod,GLA inh pH 4.5,ALDH1A1 inh,12-hLO inh
CCCc1c(OCCCOc2ccc(OCC(=O)O)cc2)ccc(CC=O)c1O,x,-4%,-5%,-20,0%,-6%
COc1ccc(S(=O)(=O)N2CCc3cc(OC)c(OC)cc3C2)cc1,x,x,9%,1,x,x
CCN(CC(=O)NC(C)(C)C)C(=O)c1ccc2c(c1)S(=O)(=O)c1ccccc1C2=O,x,x,0%,12,-9%,x
CCOc1cc(CN2CCN(c3ccc(C(C)=O)cc3)CC2)ccc1OC,-25,-9%,-4%,11,18µM*,-2%
COc1ccc(Cn2nnc3c(=O)[nH]c(C4CCCN(C(=O)c5ccccc5)C4)nc32)cc1 (centres undefined),44,13µM*,1%,10,0%,6%
CCOC(=O)c1c(-c2ccc(C)o2)csc1NC(=S)NC(=O)c1cccs1,48,u,-11%,-9,18µM*,8%
CC(C)Oc1cccc(C(=O)NC(=S)Nc2cccc(NC(=O)c3ccccc3Cl)c2)c1,0,-10%,7%,1,11µM*,u
COc1cc(/C=N/n2c(-c3ccccc3)n[nH]c2=S)cc(OC)c1O,x,x,5%,-2,x,x
O=C(NNC(=O)c1sc2cccc(Cl)c2c1Cl)NC1CCCCC1,17,-9%,4%,4,3.5µM*,3%
CC1(C)CC(=O)C(C=Nc2ccc(NC3=C(C#N)C(=O)CC(C)(C)C3)cc2)=C(O)C1,x,x,5%,0,7.1µM*,x
Cc1ccc(/C([O-])=C(/C(=S)NCc2ccccc2)[n+]2cccc(CO)c2)cc1[N+](=O)[O-],x,x,-6%,-4,8.9µM*,x
CCn1c(=O)c(=O)n(CC)c2cc(S(=O)(=O)Nc3cccc(OC)c3)ccc21,-13,-20%,1%,0,13µM*,3%
O=c1c(-c2ccc(F)cc2)nc2cnc(N3CCNCC3)nc2n1Cc1ccc(F)cc1,x,x,24%,x,u,x
O=[N+]([O-])c1ccccc1CNC1CCCCCC1,x,x,6%,-2,14µM*,x
COc1ccccc1CNC(=O)c1cccc(C)c1[N+](=O)[O-],-15,18µM*,13%,-11,-1%,5%
Cc1ccccc1OCCCN1C(=O)C(=O)c2cccc(C)c21,-15,u,-1%,-3,0.11µM*,u
CCc1ccc(/C=N/NC(=O)c2cc(C)on2)s1,113,-18%,-7%,-1,-3%,-2%
CC(=Nc1ccccc1N)c1c(C)cc(=O)n(O)c1O,x,x,1%,x,x,x
O=C(OCC(=O)N1CCc2ccccc21)c1c2c(nc3ccccc13)CCCC2,-110*,x,11%,5,3%,-5%
CC(C)(C)c1c2c(c(C(C)(C)C)c3c1OCN(Cc1ccccc1)C3)OCN(Cc1ccccc1)C2,x,-8%,x,x,-7%[13.5 µM],-22%[11.4 µM]
NC(=O)CSc1nc2ccc([N+](=O)[O-])cc2[nH]1,x,x,-8%,-4,5%,x
